Experimental data published in the supplement of paper PMC8975748.
Where a name gives a salt, the structure may show the parent alone. ± gives the standard deviation of the averaged measurements.

Legend:
[1] = system: Saccharomyces cerevisiae BY4741 SeMeCo community; experiment: mean cell size (pixel area) (pixels); higher = larger cells; conditions: 10 µM; 24 h; SM minimal medium
Summary of the method: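 In this assay, mean cell pixel area per well was obtained from automated confocal images of paraformaldehyde-fixed yeast analysed in Harmony. The cells were a Saccharomyces cerevisiae BY4741 community with four plasmids, each complementing one auxotrophy and carrying a fluorescent marker, grown for 24 h in SM medium with drug at a final 10 µM in 384-well plates. Values are averaged across 3 replicates. Same SeMeCo high-content imaging drug screen: Selleck FDA-approved drugs at 10 µM, 24 h in SM medium, 384-well plates, 3 replicates.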

[2] = system: Saccharomyces cerevisiae BY4741 SeMeCo community; experiment: z-score of prototroph abundance vs DMSO median; higher = larger share of this subpopulation than in DMSO controls; conditions: 10 µM; 24 h; SM minimal medium; subpopulation (auxotrophy): Prototroph
Summary of the method: (§1)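 Subpopulation abundance was reported as a z-score against the median of vehicle wells. The Saccharomyces cerevisiae BY4741 community, carrying four plasmids that each restored one auxotrophy and encoded a distinct fluorescent protein, was grown 24 h in minimal SM medium in 384-well plates holding library drugs at 10 µM final. Cells were paraformaldehyde-fixed and imaged by automated confocal microscopy, with single-auxotroph fluorescent strains used for thresholds and autofluorescence correction.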

[3] = system: Saccharomyces cerevisiae BY4741 SeMeCo community; experiment: z-score of subpopulation abundance vs DMSO median, subpopulation auxotrophic for M; higher = larger share of this subpopulation than in DMSO controls; conditions: 10 µM; 24 h; SM minimal medium; subpopulation (auxotrophy): M
Summary of the method: as §1

[4] = system: Saccharomyces cerevisiae BY4741 SeMeCo community; experiment: z-score of subpopulation abundance vs DMSO median, subpopulation auxotrophic for L; higher = larger share of this subpopulation than in DMSO controls; conditions: 10 µM; 24 h; SM minimal medium; subpopulation (auxotrophy): L
Summary of the method: as §1

[5] = system: Saccharomyces cerevisiae BY4741 SeMeCo community; experiment: z-score of subpopulation abundance vs DMSO median, subpopulation auxotrophic for U; higher = larger share of this subpopulation than in DMSO controls; conditions: 10 µM; 24 h; SM minimal medium; subpopulation (auxotrophy): U
Summary of the method: as §1

[6] = system: Saccharomyces cerevisiae BY4741 SeMeCo community; experiment: z-score of subpopulation abundance vs DMSO median, subpopulation auxotrophic for LU; higher = larger share of this subpopulation than in DMSO controls; conditions: 10 µM; 24 h; SM minimal medium; subpopulation (auxotrophy): LU
Summary of the method: as §1

[7] = system: Saccharomyces cerevisiae BY4741 SeMeCo community; experiment: z-score of subpopulation abundance vs DMSO median, subpopulation auxotrophic for LM; higher = larger share of this subpopulation than in DMSO controls; conditions: 10 µM; 24 h; SM minimal medium; subpopulation (auxotrophy): LM
Summary of the method: as §1

[8] = system: Saccharomyces cerevisiae BY4741 SeMeCo community; experiment: z-score of subpopulation abundance vs DMSO median, subpopulation auxotrophic for HM; higher = larger share of this subpopulation than in DMSO controls; conditions: 10 µM; 24 h; SM minimal medium; subpopulation (auxotrophy): HM
Summary of the method: as §1

[9] = system: Saccharomyces cerevisiae BY4741 SeMeCo community; experiment: z-score of subpopulation abundance vs DMSO median, subpopulation auxotrophic for HU; higher = larger share of this subpopulation than in DMSO controls; conditions: 10 µM; 24 h; SM minimal medium; subpopulation (auxotrophy): HU
Summary of the method: as §1

[10] = system: Saccharomyces cerevisiae BY4741 SeMeCo community; experiment: z-score of subpopulation abundance vs DMSO median, subpopulation auxotrophic for UM; higher = larger share of this subpopulation than in DMSO controls; conditions: 10 µM; 24 h; SM minimal medium; subpopulation (auxotrophy): UM
Summary of the method: as §1

[11] = system: Saccharomyces cerevisiae BY4741 SeMeCo community; experiment: z-score of subpopulation abundance vs DMSO median, subpopulation auxotrophic for HL; higher = larger share of this subpopulation than in DMSO controls; conditions: 10 µM; 24 h; SM minimal medium; subpopulation (auxotrophy): HL
Summary of the method: as §1

[12] = system: Saccharomyces cerevisiae BY4741 SeMeCo community; experiment: z-score of subpopulation abundance vs DMSO median, subpopulation auxotrophic for HLU; higher = larger share of this subpopulation than in DMSO controls; conditions: 10 µM; 24 h; SM minimal medium; subpopulation (auxotrophy): HLU
Summary of the method: as §1

[13] = system: Saccharomyces cerevisiae BY4741 SeMeCo community; experiment: z-score of subpopulation abundance vs DMSO median, subpopulation auxotrophic for HLM; higher = larger share of this subpopulation than in DMSO controls; conditions: 10 µM; 24 h; SM minimal medium; subpopulation (auxotrophy): HLM
Summary of the method: as §1

[14] = system: Saccharomyces cerevisiae BY4741 SeMeCo community; experiment: z-score of subpopulation abundance vs DMSO median, subpopulation auxotrophic for HUM; higher = larger share of this subpopulation than in DMSO controls; conditions: 10 µM; 24 h; SM minimal medium; subpopulation (auxotrophy): HUM
Summary of the method: as §1

[15] = system: Saccharomyces cerevisiae BY4741 SeMeCo community; experiment: z-score of subpopulation abundance vs DMSO median, subpopulation auxotrophic for LUM; higher = larger share of this subpopulation than in DMSO controls; conditions: 10 µM; 24 h; SM minimal medium; subpopulation (auxotrophy): LUM
Summary of the method: as §1

[16] = system: Saccharomyces cerevisiae BY4741 SeMeCo community; experiment: z-score of subpopulation abundance vs DMSO median, subpopulation auxotrophic for HLUM; higher = larger share of this subpopulation than in DMSO controls; conditions: 10 µM; 24 h; SM minimal medium; subpopulation (auxotrophy): HLUM
Summary of the method: as §1

[17] = system: Saccharomyces cerevisiae BY4741 SeMeCo community; experiment: z-score of subpopulation abundance vs DMSO median, subpopulation auxotrophic for H; higher = larger share of this subpopulation than in DMSO controls; conditions: 10 µM; 24 h; SM minimal medium; subpopulation (auxotrophy): H
Summary of the method: as §1

SMILES | mean cell size [1] | z-score of prototroph abundance [2] | z-score of subpopulation abundance [3] | z-score of subpopulation abundance [4] | z-score of subpopulation abundance [5] | z-score of subpopulation abundance [6] | z-score of subpopulation abundance [7] | z-score of subpopulation abundance [8] | z-score of subpopulation abundance [9] | z-score of subpopulation abundance [10] | z-score of subpopulation abundance [11] | z-score of subpopulation abundance [12] | z-score of subpopulation abundance [13] | z-score of subpopulation abundance [14] | z-score of subpopulation abundance [15] | z-score of subpopulation abundance [16] | z-score of subpopulation abundance [17]
CCCCc1oc2ccc(NS(C)(=O)=O)cc2c1C(=O)c1ccc(OCCCN(CCCC)CCCC)cc1 [Dronedarone HCl] | 12.24 ± 0.057 | -0.15 | -0.05 | 0.34 | -0.45 | 0.61 | 0.28 | 1.04 | 0.78 | -0.63 | 1.2 | 2.17 | 1.9 | -0.2 | 0.59 | 0 | –
CN(C)CCC[C@@]1(c2ccc(F)cc2)OCc2cc(C#N)ccc21 [Escitalopram Oxalate] | 12.4 ± 0.18 | 1.15 | 0.05 | 0.5 | -0.79 | -0.08 | 0.48 | -0.98 | -0.95 | -0.53 | -0.1 | -0.25 | -0.63 | -0.36 | -0.28 | 0.18 | -0.42
CNCC[C@H](Oc1cccc2ccccc12)c1cccs1 [Duloxetine HCl] | 12.5 ± 0.21 | 0.65 | 0.4 | -0.57 | -0.11 | -0.43 | -0.49 | 0 | -1.13 | 0.1 | -1.07 | -0.74 | -0.84 | -0.47 | -0.53 | 0.03 | -0.45
CCn1cc(C(=O)O)c(=O)c2cc(F)c(N3CCNCC3)cc21 [Norfloxacin] | 12.3 ± 0.21 | 0.05 | 0.77 | -0.15 | -0.7 | -0.24 | 0.65 | 0.41 | -0.03 | -0.54 | 0.28 | -0.16 | -0.51 | 0.46 | -0.23 | -0.9 | 0.31
C[C@@H]1[C@H](O)[C@@H](C)/C=C/C=C/C=C/C=C/C=C/C=C/C=C/[C@H](O[C@@H]2O[C@H](C)[C@@H](O)[C@H](N)[C@@H]2O)C[C@@H]2O[C@](O)(C[C@@H](O)C[C@@H](O)[C@H](O)CC[C@@H](O)C[C@@H](O)CC(=O)O[C@H]1C)C[C@H](O)[C@H]2C(=O)O [Amphotericin B] | 9.69 ± 0.22 | -19.9 | -8.72 | -2.03 | -0.38 | 24.4 | -0.85 | 0.42 | 10.5 | 29.4 | 8.48 | 31.3 | 12.6 | 75.7 | 29.1 | 163 | -5.04
CCCc1cc(C(N)=S)ccn1 [Protionamide] | 12.4 ± 0.19 | 0.19 | 0.32 | 0.04 | -0.66 | -0.68 | 0.16 | 0.36 | -0.73 | 0.32 | -0.83 | -0.42 | -0.03 | 0.47 | -0.28 | -0.96 | -0.56
Cc1c(C(N)=O)cc([N+](=O)[O-])cc1[N+](=O)[O-] [Dinitolmide] | 12.4 ± 0.22 | -0.01 | -0.14 | 0.45 | 0.48 | 1.05 | 0.46 | -0.5 | 0.78 | 0.34 | -0.36 | -0.18 | -0.3 | -0.56 | -0.13 | 0.38 | -0.33
CC1=C(C(=O)O)N2C(=O)[C@@H](NC(=O)[C@H](N)C3=CCC=CC3)[C@H]2SC1 [Cephradine monohydrate] | 11.9 ± 0.16 | 0.03 | -0.02 | -0.33 | 1.31 | 0.27 | -0.77 | -0.39 | 0.11 | 0.58 | -0.62 | -0.12 | 0.11 | -0.61 | -0.79 | 0.01 | -0.1
CCOC(=O)C1=C(COCCN)NC(C)=C(C(=O)OC)[C@@H]1c1ccccc1Cl [Levamlodipine] | 12.5 ± 0.2 | 3.33 | 5.72 | 1.13 | -7.34 | -6.47 | 3.35 | 4.13 | -6.75 | -8.09 | 2.19 | -3.25 | 1.82 | -5.45 | -4.52 | -1.12 | –
CCOC(=O)CCC(=O)O[C@H]1[C@H](O[C@@H]2[C@@H](C)[C@H](O[C@H]3C[C@@](C)(OC)[C@@H](O)[C@H](C)O3)[C@@H](C)C(=O)O[C@H](CC)[C@@](C)(O)[C@H](O)[C@@H](C)C(=O)[C@H](C)C[C@@]2(C)O)O[C@H](C)C[C@@H]1N(C)C [Erythromycin Ethylsuccinate] | 12.4 ± 0.15 | -2.21 | 1.39 | 2.32 | -0.67 | 0.76 | 3.22 | 3.14 | 0.76 | -0.31 | 3.1 | 1.44 | 2.71 | 1.68 | 2.68 | 0.83 | –
CCCC1CC(C(=O)NC(C(C)Cl)C2OC(SC)C(O)C(O)C2O)N(C)C1 (stereo not drawn) [Clindamycin alcoholate] | 12.1 ± 0.19 | -0.45 | 0.25 | 1.51 | -0.8 | -0.02 | 1.04 | 0.91 | -0.93 | -0.51 | 1.2 | -0.02 | 0.08 | 0.14 | 0.51 | -0.12 | 0.65
Cc1nccn1CC1CCc2c(c3ccccc3n2C)C1=O (stereo not drawn) [Ondansetron HCl] | 12.4 ± 0.2 | 0.89 | -1.05 | -0.44 | 0.47 | -0.06 | -0.49 | -0.93 | -0.51 | 0.08 | -0.77 | -0.69 | -0.71 | -0.03 | -0.9 | -0.89 | -0.7
C[C@H](NCc1ccc(OCc2cccc(F)c2)cc1)C(N)=O [Safinamide] | 12.47 ± 0.075 | -0.89 | 0.59 | -0.58 | 1.46 | 0.99 | 0.37 | 0.41 | 1.16 | 0.6 | 0.15 | 0.72 | 1.35 | -0.17 | 0.42 | 0.95 | -0.07
